The panel holds about 83,000 compounds, 20% with a hit somewhere; the sample as a whole holds those more often.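 Single-concentration screen, 48 h exposure, 96-well plates. Endpoint: percent growth. Below 10 = active.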 Values without a mark were called inactive. The source made the active and inactive calls.

The experiment deals with MDA-MB-468 breast. Description: NCI-60 one-dose screen, 48 h (100 = growth as untreated, 0 = no growth, -100 = all killed). Conditions: 10 µM unless noted.
Take `CCNCCOc1ccc(/C(=C(/CC)c2ccc(Cl)cc2)c2ccc(OCCCN(C)C)cc2)cc1`: the growth is -87% (active).
Take `CN(C)CCOC(=O)Nc1nc2ccc(Sc3ccccc3)cc2[nH]1`: the growth was 2.02% (active).
Turning to `COc1ccc(-c2nc(SCC(C)C)nc(Nc3ccc(C)cc3)c2C#N)cc1`, the growth was 71.1%.
The result for `CC(=O)N1N=C(c2ccc(Nc3nc(Nc4ccc(F)cc4)nc(Nc4ccc(Cl)cc4)n3)cc2)CC1c1ccc(N(C)C)cc1` (stereo not given) reads 56.2%.
On to `Cc1nc(Nc2ccc(F)c(Cl)c2)sc1C(=O)O`, for which the growth is -1.67% (active).
In the case of `COc1ccc(Nn2c(SCC(=O)Nc3nc(-c4ccc(Cl)cc4)cs3)nc(C)c2C)cc1`, the growth is 26.2%.
On to `Cc1n[nH]c(=O)n(/N=C\c2c[nH]c3ccccc23)c1=O`, for which the growth is 106%.
Take `CCOC(=O)CSc1c([N+](=O)[O-])ncn1C`: the growth is 91.1%.
As to `C=C1SC(=Nc2ccccc2Cl)N(C(=O)c2sc3ccccc3c2Cl)C1(C)C`, the growth was 50%.
Take `COc1ccc(C(=O)CSc2nc3c(c(Nc4ccc(S(N)(=O)=O)cc4)n2)CCCC3)cc1`: the growth was 108%.
Take `CC1=C2[C@@H](CC1)[C@]1(C)O[C@@](C(C)C)(C[C@H]1OC(=O)[C@H](C)O)[C@H]2OC(=O)/C=C/c1ccccc1`: the growth was 86.9%.
`Cc1ccc(-c2cc(-c3ccc(Cl)cc3)nc(NC(=O)c3cccnc3)n2)cc1`: the growth was 106%.
As to `O=C1c2c(c3c4cc(Br)ccc4[nH]c3c3ccc4ccccc4c23)C(=O)N1O`, the growth is 62.1%.
The result for `CCc1ccc(-c2nnc(COc3ccc(-c4nc5ccccc5[nH]4)cc3OC)o2)cc1` reads 86.9%; that for `O=S(=O)(Nc1ccc(F)cc1F)c1ccc(-c2cnc(C3CC3)o2)cc1`, 2.58% (active).
For `CC1=NN(c2cccc(Cl)c2)C(=O)/C1=C\c1cn(-c2nc(N3CCOCC3)nc(N3CCOCC3)n2)c2ccccc12` the value was 95.9%; for `Cc1ccc(NC(=O)CN2CCOCC2)cc1Cl`, 99.1%; for `Cc1cc(C)c(C(=O)OC(C)CNC2CCCCC2)c(C)c1` (stereo not given), 103%.
Take `Cc1csc(/N=C(N)/N=C(\N)c2cccnc2)n1`: the growth is 91.9%.
For the compound `CC[C@H](C)[C@H](NC(=O)[C@H](CCCCN)NC(=O)[C@H](CCCCN)NC(=O)[C@@H](NC(=O)[C@@H](NC(=O)[C@@H](N)Cc1cnc[nH]1)[C@@H](C)CC)[C@@H](C)CC)C(=O)N[C@@H](CCCNC(=N)N)C(=O)N[C@H](C(=O)N[C@@H](Cc1c[nH]c2ccccc12)C(=O)N[C@@H](Cc1ccc(O)cc1)C(=O)N[C@@H](CCCNC(=N)N)C(=O)N[C@@H](CCCCN)C(=O)N[C@@H](C)C(=O)N[C@@H](Cc1c[nH]c2ccccc12)C(=O)N[C@@H](Cc1cnc[nH]1)C(=O)N[C@H](C(=O)N[C@@H](CC(C)C)C(=O)NCC(=O)N[C@@H](CCCCN)C(=O)N[C@H](C(N)=O)C(C)C)C(C)C)[C@@H](C)O`, the growth is 59.2%.
Turning to `CC1CCC2(OC1)OC1CC3C4CC=C5CC(O)CCC5(C)C4CCC3(C)C1C2C` (stereo not given), the growth is 89.4%.
`Cc1ccc(N2CCN(C3=C(Cl)C(=O)c4ncccc4C3=O)CC2)cc1`: the growth was -63.9% (active).
For `C[C@H]1O[C@@H](O[C@H]2[C@@H](O)C[C@H](O[C@H]3[C@@H](O)C[C@H](O[C@H]4CC[C@]5(C)C6CC[C@]7(C)[C@@H](C8=CC(=O)OC8)CC[C@]7(O)C6CC[C@@H]5C4)O[C@@H]3C)O[C@@H]2C)C[C@H](O)[C@@H]1O` (stereo not given in full) the value was -60% (active).
On to `CCn1c2ccc(O)cc2c2c(C)c3c[n+](C(C)C)ccc3c(C)c21`, for which the growth was -19.7% (active).
`CCOc1ccc(-n2cc(-c3ccc(N(C)C)cc3)[n+]3c2CCCCC3)cc1`: the growth is -17.4% (active).
As for `Clc1ccc([C@@H]2C[C@@H]3Cc4cc(Br)c5ccccc5c4N2O3)c(Cl)c1`, the growth is 59.2%.
For the compound `COc1cc(C)ccc1Oc1nc(Nc2ccc(N3CCOCC3)cc2)ncc1N=Cc1cc(C(F)(F)F)cc(C(F)(F)F)c1`, the growth was 71%.
In the case of `COc1ccc2c(c1)[nH]c(=O)c1c3cc(OC)c(OC)cc3cn21`, the growth was 11.4%.
Turning to `COc1ccccc1N1CCN(C(CNS(=O)(=O)c2ccc(Cl)cc2)c2cccnc2)CC1` (stereo not given), the growth was 98.8%.
With `Clc1ccc2c(NCCN3CCN(c4ccnc(N5CCCC5)n4)CC3)ccnc2c1`, the growth is -4.71% (active).
`CCOC(=O)c1c(C)nc2c(c1N)CC(=O)N2Cc1ccc(F)cc1`: the growth is 91%.
For the compound `COc1cc(-c2c3c(c(Br)n2Cc2ccccc2)-c2nc(N)sc2CC3)cc(OC)c1OC`, the growth was 73.4%.
The result for `Cc1cc2nc3ccc(N=Nc4ccc(N(C)C)cc4)cc3n(-c3ccccc3)c-2cc1=N` reads -89.4% (active); that for `CC/C=C\C[C@H](O)C/C=C1/C(=O)C(Cl)=C[C@@H]1C/C=C\CCCC(=O)OC`, -62.1% (active); that for `FC(F)(F)c1cn(CC2CNC2)c2ncnc(Cl)c12`, 111%.
The result for `COc1cc(-c2nn(C(C)(C)C)cc2-c2ccnc(NCCCNS(=O)(=O)c3ccccc3)n2)ccc1Cl` reads 67.3%.
Consider `Nc1cc(C(=O)N/N=C\c2ccc(OC(F)F)c(OC3CCCC3)c2)nn1CC(O)c1ccccc1` (stereo not given), for which the growth is 106%.
Regarding `COc1cc(-c2ccc(-c3ccc(C(=N)N)s3)s2)cc(OC)c1OC`, the growth was 23.8%.
For `Cc1nn(-c2ccc(Br)cc2)c2nc3c(nc12)C(=O)C(=O)c1ccccc1-3` the value was 95.1%; for `C=CCn1c(SCC(=O)Nc2ccc(/C(C)=N\O)cc2)nnc1-c1cc(-c2ccc(Cl)cc2)nc2ccccc12`, 42.7%.

The values are drawn from PubChem BioAssay (NCI).
